Experimental data as given in PubChem BioAssay.

Assay: JC-1 mitochondrial signal, unstimulated HepG2 cells – cell-based, JC-1 fluorescence, 24 h, 100 nL compound, profiling panel (AID 1167); note: test concentration not given here
Settings: HepG2 mitochondrial potential, higher = more signal
Work on `C=C(COC)/C(=C/C[C@@H](OC(C)=O)c1ccc(CO)o1)c1cnc2ccccc2c1` yielded a z-score of -0.733.
Work on `COc1ccc(C#Cc2ccc3c(c2)[C@]2(C(=O)N3)[C@H](c3ccccc3OCCO)N3[C@H](c4ccccc4)[C@H](c4ccccc4)OC(=O)[C@H]3[C@@H]2C(=O)O)cc1` yielded a z-score of -3.62.
`COc1ccc([Si](C)(C)[C@@H]2[C@@H](CC(=O)N3Cc4ccccc4C[C@H]3CO)O[C@]3(C(=O)N(C)c4c(Br)cc(C)cc43)[C@H]2C)cc1` gave a z-score of 0.634.
Compound `C=C(CCCC)C(=O)CC[C@@H](OC(=O)c1cccnc1)c1ccc(CO)o1` has a z-score of -1.35.
Compound `Cc1ccc(S[C@]2(C(=O)NCC(C)C)CC(=O)N(Cc3cc(C(F)(F)F)cc(C(F)(F)F)c3)[C@@H]2c2ccc(CO)cc2I)cc1` has a z-score of -0.523.
Work on `CO[C@H]1O[C@H](CO)[C@@H](OC(=O)Nc2ccc(Br)cc2)[C@H](OC(=O)c2cc3ccccc3[nH]2)[C@H]1OC(=O)c1cc2ccccc2[nH]1` yielded a z-score of -2.38.
Compound `CCc1oc(CC[C@@H](CO)NC(=O)NCCn2cc(C3(O)CCCCC3)nn2)c(C(=O)OC)c1C(=O)OC` has a z-score of -0.176.
For `COc1ccc(C(=O)Nc2ccc(CN3C(=O)[C@@]4(O[C@@H](CCn5cc([C@H](O)c6ccccc6)nn5)[C@H]([Si](C)(C)c5ccc(OC)cc5)[C@H]4C)c4ccccc43)cc2)cc1`, the z-score was 1.73.
Work on `Cc1ccc(C(C)CC(O)C2C=CC3C(=O)N(c4ccccc4)C(=O)C3N2Nc2ccc([N+](=O)[O-])cc2)o1` (stereo unspecified) yielded a z-score of -0.414.
`COCCCNC(=O)[C@@]1(Cc2ccccc2N=[N+]=[N-])N=C(c2ccc(OCCCO)cc2)O[C@H]1c1ccccc1N=[N+]=[N-]` showed a z-score of 1.77.
`COCCOC(=O)N1C(=O)[C@@]2(c3cc(C#Cc4ccc(OC)cc4)ccc31)[C@H](c1ccccc1OCCO)N1[C@H](c3ccccc3)[C@H](c3ccccc3)OC(=O)[C@H]1[C@@H]2C(=O)N1CCN(c2ncccn2)CC1` showed a z-score of 0.356.
Compound `COc1cc2c(cc1OC)CN(C(=O)[C@H]1[C@@H]3C(=O)O[C@@H](c4ccccc4)[C@@H](c4ccccc4)N3[C@@H](c3ccc(O)cc3)[C@]13C(=O)Nc1ccc(C#CC4=CCCCC4)cc13)CC2` has a z-score of -0.259.
For `CCCCc1cn(C[C@H](Cc2ccccc2)NC(=O)N[C@H](CO)CCc2oc(C(C)=O)c(C(=O)OC)c2C(=O)OC)nn1`, the z-score was 0.173.
Work on `CN(C)C(=O)[C@]1(Cc2ccccc2N=[N+]=[N-])N=C(c2ccc(OCCCO)cc2)O[C@@H]1c1ccccc1` yielded a z-score of 0.397.
For `C=CCNC(=O)[C@@H]1[C@H]2C(=O)O[C@H](c3ccccc3)[C@H](c3ccccc3)N2[C@H](c2ccc(OCCO)cc2)[C@@]12C(=O)Nc1ccc(C#CCCO)cc12`, the z-score was 1.1.
In the case of `[N-]=[N+]=NCc1ccccc1C[C@]1(C(=O)N2CCOCC2)N=C(c2ccc(OCCCO)cc2)O[C@H]1c1ccccc1N=[N+]=[N-]`, the z-score is reported as 0.665.
Compound `C=CCNC(=O)[C@H]1[C@@H]2C(=O)O[C@@H](c3ccccc3)[C@@H](c3ccccc3)N2[C@@H](c2ccc(OCCO)cc2)[C@]12C(=O)Nc1ccc(C#CC3=CCCCC3)cc12` has a z-score of -1.43.
For `COC(=O)[C@@]1(Cc2ccc(OC)cc2)[C@H]2c3cc(C(=O)N4CCCC4)n(Cc4ccccc4)c3C[C@H]2CN1C(=O)c1ccccc1`, the z-score was 2.44.
`CCCC[C@@H]1C[C@H]1[C@@H](NC(=O)c1ccco1)c1ccc(C(=O)OC)cc1` showed a z-score of -2.68.
In the case of `C=CCOC(=O)[C@H]1[C@@H]2C(=O)O[C@@H](c3ccccc3)[C@@H](c3ccccc3)N2[C@@H](c2ccc(OCCOC(=O)[C@H]3C[C@H]4C(=O)N[C@@H](CC(C)C)C(=O)N4[C@H]3c3ccc(O)cc3)cc2)[C@]12C(=O)Nc1ccc(I)cc12`, the z-score is reported as -0.626.
Work on `COC(=O)c1c(CC[C@@H](CO)NC(=O)N[C@@H](C)Cn2cc(C3(O)CCCCC3)nn2)oc(C(C)=O)c1C(=O)OC` yielded a z-score of -0.637.
For `CC(C)N1C(=O)[C@@]2(Cc3ccccc31)c1ccccc1C(=O)N(C1CCCCC1)[C@H]2c1ccc(CO)cc1`, the z-score was 0.095.
`CN(C)CCCNC(=O)[C@@]1(c2ccc([N+](=O)[O-])cc2)CC(=O)N(C2CCCCC2)[C@@H]1c1ccc(CO)cc1I` gave a z-score of -3.14.
Work on `CCOC(=O)C[C@H]1[C@H](OC(=O)c2ccc(C(=O)c3ccccc3)cc2)[C@@H](NC(=O)c2ccc(-c3ccccc3)cc2)c2cc(OCCCO)ccc2N1C(=O)c1ccccc1` yielded a z-score of 1.
In the case of `C=CCNC(=O)[C@@H]1[C@H]2C(=O)O[C@H](c3ccccc3)[C@H](c3ccccc3)N2[C@H](c2ccc(OCCO)cc2)[C@@]12C(=O)Nc1ccc(C#Cc3ccc(OC)cc3)cc12`, the z-score is reported as -1.12.
`O=C1O[C@H](c2ccccc2)[C@H](c2ccccc2)N2[C@H]1[C@@H](C(=O)N1CCN(c3ncccn3)CC1)[C@]1(C(=O)Nc3ccc(C#CC4=CCCCC4)cc31)[C@H]2c1ccc(O)cc1` showed a z-score of -1.49.
In the case of `O=C1OCCC/C=C\[C@H]2OC34C=CCN(c5ccc6ccccc6c5)C(=O)[C@H]3N(CCCCCCO)C(=O)[C@@H]4C12` (stereo partly specified), the z-score is reported as 1.02.
With `C#CCN(CC=C(C)C)[C@H](CO)c1ccccc1` the z-score was -1.16.
In the case of `C=C(CCCC)C(=O)CC[C@H](OC(C)=O)c1cccc(OCCO)c1`, the z-score is reported as -0.525.
`COCCOC(=O)N1C(=O)[C@@]2(c3cc(C#Cc4ccc(OC)cc4)ccc31)[C@H](C(N)=O)[C@H]1C(=O)O[C@H](c3ccccc3)[C@H](c3ccccc3)N1[C@@H]2c1ccccc1OCCO` showed a z-score of -1.79.
`COc1ccc(C(=O)Nc2cccc(CN3C(=O)[C@]4(O[C@H](CCO)[C@@H]([Si](C)(C)c5ccc(OC)cc5)[C@@H]4C)c4ccccc43)c2)cc1` showed a z-score of -2.23.
Compound `Cc1ccc(S[C@]2(C(=O)NCC(F)(F)F)CC(=O)N(C(C)C)[C@@H]2c2ccc(CO)cc2I)cc1` has a z-score of 0.409.
For `COC(=O)[C@@]1(Cc2ccc(OC)cc2)[C@H]2c3cc(C(=O)N(C)C)n(CCN4CNCC4=O)c3C[C@H]2CN1C(=O)c1ccccc1`, the z-score was -0.812.
In the case of `COCCOC(=O)N1C(=O)[C@@]2(c3cc(C#CCNC(N)=O)ccc31)[C@H](C(=O)NC[C@H](O)c1ccccc1)[C@H]1C(=O)O[C@H](c3ccccc3)[C@H](c3ccccc3)N1[C@@H]2c1ccccc1OCCO`, the z-score is reported as -0.523.
In the case of `CC(C)(C)OC(=O)CC[C@]1(C(=O)O)N=C(c2ccc(OCCCO)cc2)O[C@H]1c1ccccc1N=[N+]=[N-]`, the z-score is reported as -2.45.
With `O=C1C2C=CC(C(O)C(c3ccccc3)c3ccccc3)N(n3cnnc3)C2C(=O)N1Cc1ccccc1` (stereo unspecified) the z-score was -1.26.
